# Rows were chosen to be rich in hits. Some 4.3% of all compounds tested hit in one or more screens of this group.
# NR3A LBD binder – NR3A (human) ligand-binding domain modulation | NR3A LBD differential scanning fluorimetry, Tm shift; 0% = protein alone, 100% = glycine-bound protein | Tm shift relative to glycine control, % at 25 µM | 2.5% of 340,000 active;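 active = melting temperature shift of at least 10% of the positive control shift, at one fixed dose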
# FAS-TE inh – FAS thioesterase (human) inhibition; inhibition, % at 15 µM; AID 602261; 0.67% of 360,000 active; P49327; recombinant FAS-TE, OMFH fluorogenic substrate, fluorescence endpoint;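 active = compounds whose normalised, plate-corrected inhibition of enzyme fluorescence in the single-dose primary screen is 50% or more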
# NadD block – blocks S. aureus nicotinate mononucleotide adenylyltransferase. purified NadD enzyme, colorimetric absorbance read-out. inhibition, % at 20 µM. 0.78% of 360,000 active. AID 602399; in the data active = inhibition above about 26%
# rCAG RNA binder – r(CAG) repeat RNA binding. AID 651821. inhibition, % at 3 µM. 1.3% of 370,000 active. TO-PRO-1 dye displacement fluorescence;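 active = inhibition above the plate cutoff, the mean of all test compounds on that plate plus 3 SD, cut at about 35% in these data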;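 note: higher means more dye released from RNA so lower well fluorescence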
# Hits are given with their value; i = inactive; nt = no result shown.
SMILES,NR3A LBD binder,FAS-TE inh,NadD block,rCAG RNA binder
N=c1c(C(=O)NCc2ccc(F)cc2)cc2c(=O)n3ccccc3nc2n1Cc1ccco1,i,i,31,i
CCOc1ccc(C(=O)CC(=O)C(=O)NCCc2ccc(OC)c(OC)c2)cc1,25,i,i,i
O=C(NCC1CCN(C(=O)C(=O)c2cccs2)CC1)c1ccc2c(c1)CCO2,nt,nt,nt,i
COc1ccc(C2Nc3cccc4cccc(c34)N2)cc1,i,i,39,i
Cc1ccc(NC(=O)COC(=O)COc2ccc(Cl)cc2)c([N+](=O)[O-])c1,i,i,i,i
COc1cc(/C=N/NC(=O)CC2(C)OCCO2)cc(Br)c1O,37,i,i,i
O=C(NCc1nc2ccccc2[nH]1)C1=C[C@H](c2ccc(Br)cc2)C[C@H](OCc2ccc(CO)cc2)O1,i,i,i,i
Cc1ccc(Nc2nc3ccccc3s2)cc1,22,i,i,i
CC(C)(C)c1cc(NC(=O)c2ccc(OC3CCCC3)cc2)no1,15,i,i,i
CC(C)C[C@@H](CN1CCC[C@@H]1CN1C(=O)C(=O)NC[C@@H]1Cc1ccccc1)N1C[C@H](Cc2ccc(O)cc2)N(CC2CCCCC2)C(=O)C1=O,i,i,i,i
CC(C)CC(COCc1ccc([N+](=O)[O-])cc1)N1CCN(C(=O)c2ccc(C(F)(F)F)cc2)CCC1=O (centres undefined),i,56.8,i,i
CN(C)/C=C1\C(=O)ON=C1c1ccccc1,i,i,i,i
CCc1cc2c(nc1CC)CCCN2C,nt,nt,nt,i
Cc1ccc(C)n1-c1cc(S(=O)(=O)N2CCOCC2)ccc1N1CCCC1,i,i,35,i
COc1ccc(/C=C/C(=O)Nc2cc(S(=O)(=O)N3CCOCC3)ccc2N2CCCC2)cc1OC,i,i,i,i
Nc1nc2c(ncn2[C@@H]2O[C@H](C(=O)NCCCc3ccccc3)[C@@H](O)[C@H]2O)c(=O)[nH]1,nt,nt,nt,i
CN(C)CCN(C(=O)c1ccc2ccccc2c1)c1nc2cc3c(cc2s1)OCCO3,12.6,i,i,i
CC(C)Oc1ccc(C(=O)Nc2ccc(Cl)c(S(=O)(=O)Nc3ccc(Cl)cc3)c2)cc1,20,i,i,i
CC(=O)Nc1cccc(NC(=O)c2ccc3[nH]c(C)c(C)c3c2)c1,27.7,i,i,i
O=S(=O)(Nc1ccc(-c2nnc(SCc3ccc(Cl)cc3)o2)cc1)c1ccccc1,13.6,i,i,i
COc1ccc(-c2csc(NC(=O)c3c(OC)cccc3OC)n2)cc1,i,i,i,i
Cc1nc(Nc2ccc(S(N)(=O)=O)cc2)sc1C(=O)Nc1ccccc1,33,i,i,i
Clc1ccc(-c2nnc(SCc3cccc4ccccc34)n2-c2ccc(Cl)cc2)cc1,nt,nt,nt,i
Cc1cc(C(F)(F)F)c(C#N)c(SCC(=O)Nc2nc3cc(Br)ccc3s2)n1,30,i,i,i
COc1cc(/C=C2/C(=O)CNC2=O)ccc1O,i,i,i,i
SMILES,NR3A LBD binder,FAS-TE inh,NadD block,rCAG RNA binder
CN(C)c1ccc(NC(=O)Nc2cccc3ccccc23)cc1,i,i,i,i
Cc1nc(C)c(CCNC(=O)c2ccc(C(F)(F)F)cc2)s1,16,i,i,i
CCn1c2ccccc2c2cc(C=NNC(=O)c3ccoc3C)ccc21,nt,nt,nt,i
Cc1cc(C)cc(NC(=O)CSc2nc3[nH]c(=O)cc(O)c3s2)c1,i,i,i,i
CC(C)c1ccc(S(=O)(=O)Nc2ccc(SC(F)F)cc2)cc1,13.0,i,i,i
Cc1nnc2nc(-c3ccccc3)nc(-c3ccccc3)n12,12,i,i,i
O=C(CCSc1ccc(Br)cc1)c1ccc(O)cc1,12,i,i,i
O=C(O)c1ccc(S(=O)(=O)NN=Cc2c[nH]c3ccccc23)cc1,nt,i,i,i
COC(=O)C[C@@H]1CC[C@@H]2[C@H](COc3ccc(NC(=O)c4cccc(OC)c4)cc3C(=O)N2C)O1,nt,nt,nt,i
Cc1ccc(C)c(NC(=O)CNS(=O)(=O)c2ccc3[nH]c(=O)oc3c2)c1,nt,nt,nt,i
O=S1(=O)c2c(cccc2N2CCSCC2)Oc2ccccc2CN1Cc1cn(Cc2cccc(F)c2)nn1,nt,nt,nt,i
CC(=O)c1c(O)cc(C(C)C)n(-c2ccccc2)c1=O,12,i,i,i
COc1ccccc1CNC(=O)c1nn(C)c2c1CS(=O)(=O)c1ccccc1-2,18,i,i,i
O=C(c1cccc(S(=O)(=O)Nc2ccccc2Cl)c1)N1CCCCCC1,i,i,i,i
COC(=O)N1C[C@H](O)[C@H](O)C[C@@H]1c1ccccc1Br,nt,nt,nt,i
O=C(Nc1ccc(NC(=O)c2ccccc2O)cc1)Nc1ccc(F)cc1F,31,i,i,i
COc1ccc(CNC(=O)/C=C/c2ccccc2[N+](=O)[O-])cc1,i,i,i,i
CCN(CC(=O)NCc1ccc(F)cc1)C(=O)COc1ccc2ccccc2c1,10.0,i,i,i
O=C(NCc1ccccc1)[C@H]1CCCN1C(=O)[C@H]1CCCN1C(=O)c1cccc(Cl)c1,nt,nt,nt,i
Brc1ccc(-c2csc(-c3c[nH]c4ccccc34)n2)cc1,47,i,i,i
COc1ccc(N2C(=O)c3n[nH]c(C)c3C2c2cccc(C(F)(F)F)c2)cc1 (centres undefined),nt,nt,nt,i
COc1ccc(C(=O)CC(=O)Nc2ccc([N+](=O)[O-])cc2)cc1,24.4,i,i,i
Cc1ccc(C)c(NC(=O)c2cc3c([nH]c4ccccc43)c(C)n2)c1,i,i,i,i
N#Cc1ccc(Oc2ccc(-c3cnc4ccccc4n3)cc2)cc1C#N,i,i,i,i
Cc1cccc(NC(=O)CSc2nc3c([nH]c4ccccc43)c(=O)n2C)c1,i,i,i,i
SMILES,NR3A LBD binder,FAS-TE inh,NadD block,rCAG RNA binder
COc1ccc(-c2ccc([C@H]3[C@H]4C=CC[C@@H](C)[C@@H]4C(=O)N3Cc3ccccc3)c(F)c2)cc1,16,i,i,i
CCOc1ccc(Br)cc1S(=O)(=O)Nc1ccc(C(=O)Nc2ccccc2OC)cc1,15.8,i,i,i
O=C(O)c1ccc(CSc2nnc(-c3ccc(Cl)cc3)o2)cc1,i,i,i,i
Cc1ccc(S(=O)(=O)N2C[C@H]3[C@H]4C(=O)N(c5ccccc5)C(=O)[C@H]4CC(=O)[C@H]3[C@@H]2c2ccc(Cl)cc2)cc1,nt,i,i,i
CCC(C)(C)C(=O)N1CCc2cc(S(=O)(=O)N(C)Cc3ccco3)ccc21,nt,nt,nt,i
COc1ccccc1CNS(=O)(=O)c1ccc(NC(C)=O)cc1,i,i,i,i
COc1cc2c(c(OC)c1OC)C1(CCCCC1)CC2NS(=O)(=O)C(C)C (centres undefined),nt,nt,nt,i
Cc1c(Cl)cccc1N(Cc1ccc(C(=O)O)cc1)S(=O)(=O)c1ccccc1,13,i,i,i
Cc1ccccc1NC(=O)c1cccc(N2C(=O)C3CCCCC3C2=O)c1 (centres undefined),i,i,i,i
CCCCC(=O)N1CCC(NS(=O)(=O)c2ccc3c(c2)CCN3C(C)=O)CC1,nt,nt,nt,i
Cc1ccc(NC(=O)CCS(=O)(=O)c2cc3[nH]c(=O)c(=O)[nH]c3cc2C)cc1,14.8,i,i,i
COc1ccc(/C=C/c2nc(N)nc(-c3ccccc3O)n2)cc1,72.3,i,i,i
COc1ccc(S[C@]2(C(=O)N3CCOCC3)CC(=O)N(P(=O)(OC)OC)[C@@H]2c2ccc(OC)cc2)cc1,nt,nt,nt,i
Cc1ccc(NS(=O)(=O)c2cccc(C(=O)NNC(=O)NC3CCCCC3)c2)c(C)c1,i,i,i,i
COc1cc(C2c3c(-c4cc(C)cc(C)c4O)n[nH]c3C(=O)N2CCCO)cc(OC)c1OC (centres undefined),345,i,i,i
Clc1cccc(C2Nc3cccc4cccc(c34)N2)c1,i,i,27,i
